Experimental data: PubChem BioAssay AID1159580 (chemical genetic matrix, 2015)
Values joined by “and” are separate entries in the source; they are usually repeats but may differ in a detail not shown here. Equal entries are not always repeated. Hit rate of the full screen: of about 5,500 compounds, about 2,000 (36%) were called active. Roughly 18% stayed inconclusive and do not appear here. Cut-off read from the data, not from the text of the source: active = normalized growth mostly below about 0.91 (no sharp cut-off); inconclusive = no clear call, values can overlap the other calls; inactive = mostly above about 0.92. The list shows a part of the results.

Assay: chemical genetic growth profiling, strain panel (AID 1159580);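 note: tested at 20 µM; growth read once vehicle control cultures reached saturation at 30 °C; 1 = growth at the plate median or of vehicle wells; lower values mean less growth of the strain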
Conditions: S. cerevisiae deletion strains, growth OD

Measured: normalized growth

CN(C)CCCO[C@H]1[C@@H](C(O)CO)OC2OC(C)(C)O[C@@H]21 (some centres not stated)
inactive: locus YAL013W, strain DEP1, hits give low values 0.928 | locus YAL021C, strain ccr4, hits give low values 1 | locus YAL026C, strain drs2, hits give low values 0.98 | locus YAL030W, strain snc1, hits give low values 0.98 | locus YBL061C, strain skt5, hits give low values 0.98 | locus YBR009C, strain hhf1, hits give low values 0.985 | locus YBR021W, strain FUR4, hits give low values 0.953 | locus YBR023C, strain chs3, hits give low values 0.98 | locus YBR171W, strain sec66, hits give low values 0.964 | locus YBR229C, strain ROT2, hits give low values 0.993 | locus YBR231C, strain swc5, hits give low values 0.992 | locus YBR279W, strain paf1, hits give low values 1.01 | locus YCL011C, strain gbp2, hits give low values 0.956 | locus YCL016C, strain dcc1, hits give low values 0.973 | locus YCL029C, strain bik1, hits give low values 0.984 | locus YCL061C, strain MRC1, hits give low values 0.987 | locus YCL069W, strain vba3, hits give low values 0.996 | locus YCR088W, strain abp1, hits give low values 0.994 | locus YDL005C, strain med2, hits give low values 0.995 | locus YDL035C, strain GPR1, hits give low values 0.946 | locus YDL040C, strain nat1, hits give low values 0.995 | locus YDL074C, strain BRE1, hits give low values 0.871 | locus YDL101C, strain DUN1, hits give low values 0.994 | locus YDL134C, strain PPH21, hits give low values 0.991 | locus YDL185W, strain tfp1, hits give low values 0.98 | locus YDL192W, strain arf1, hits give low values 0.966 | locus YDR001C, strain nth1, hits give low values 0.968 | locus YDR069C, strain doa4, hits give low values 0.989 | locus YDR101C, strain arx1, hits give low values 0.981 | locus YDR137W, strain rgp1, hits give low values 0.963 | locus YDR150W, strain NUM1, hits give low values 0.995 | locus YDR159W, strain sac3, hits give low values 0.982 | locus YDR162C, strain NBP2, hits give low values 1.08 | locus YDR195W, strain ref2 0.995 | locus YDR297W, strain sur2, hits give low values 0.992 | locus YDR318W, strain mcm21, hits give low values 0.933 | locus YDR334W, strain swr1, hits give low values 0.938 | locus YDR335W, strain msn5, hits give low values 0.981 | locus YDR388W, hits give low values 0.989 | locus YDR392W, strain spt3, hits give low values 0.921 | locus YDR502C, strain sam2, hits give low values 0.937 | locus YEL003W, strain gim4, hits give low values 0.98 | locus YEL037C, strain rad23, hits give low values 0.977 | locus YEL061C, strain CIN8 (second series), hits give low values 0.975 | locus YEL061C, strain CIN8, hits give low values 0.993 | locus YER015W, strain faa2, hits give low values 0.991 | locus YER016W, strain bim1, hits give low values 0.999 | locus YER110C, hits give low values 0.946 | locus YER111C, strain swi4, hits give low values 0.986 | locus YER155C, strain BEM2 (second series), hits give low values 0.98 | locus YER155C, strain BEM2, hits give low values 1 | locus YER167W, strain BCK2, hits give low values 0.915 | locus YFR010W, strain ubp6, hits give low values 0.971 | locus YGL078C, strain dbp3, hits give low values 1 | locus YGL167C, strain pmr1, hits give low values 0.984 | locus YGL173C, strain kem1, hits give low values 0.964 | locus YGL227W, strain vid30, hits give low values 0.987 | locus YGL240W, strain doc1, hits give low values 1 | locus YGL248W, strain PDE1, hits give low values 0.977 | locus YGL253W, strain hxk2, hits give low values 0.996 | locus YGR078C, strain PAC10, hits give low values 0.907 | locus YGR135W, strain pre9, hits give low values 0.929 | locus YGR252W, strain gcn5, hits give low values 0.849 | locus YHR013C, strain ard1, hits give low values 0.973 | locus YHR027C, strain rpn1, hits give low values 0.968 | locus YHR030C, strain SLT2, hits give low values 0.984 and 0.969 | locus YHR079C, strain IRE1 (second series), hits give low values 0.977 | locus YHR079C, strain IRE1, hits give low values 0.984 | locus YHR094C, strain hxt1, hits give low values 0.986 | locus YHR129C, strain ARP1, hits give low values 0.963 | locus YHR142W, strain chs7, hits give low values 0.946 | locus YHR200W, strain rpn10, hits give low values 0.948 | locus YIL066C, strain RNR3, hits give low values 0.951 | locus YIL073C, strain SPO22, hits give low values 0.932 | locus YIL125W, strain kgd1, hits give low values 0.993 | locus YIR030C, strain dcg1, hits give low values 0.986 | locus YJL092W, strain hpr5, hits give low values 0.987 | locus YJL095W, strain BCK1 (second series), hits give low values 0.993 | locus YJL095W, strain BCK1, hits give low values 0.883 and 0.978 | locus YJL115W, strain asf1, hits give low values 0.963 | locus YJL129C, strain trk1, hits give low values 1.01 | locus YJL134W, strain LCB3, hits give low values 0.993 | locus YJL154C, strain vps35, hits give low values 0.966 | locus YJL164C, strain tpk1, hits give low values 0.998 | locus YJL166W, strain qcr8, hits give low values 0.969 | locus YJL168C, strain set2, hits give low values 0.985 | locus YJL187C, strain SWE1 (second series), hits give low values 0.989 | locus YJL187C, strain SWE1, hits give low values 0.994 | locus YJR066W, strain TOR1, hits give low values 0.97
active: locus YGL086W, strain mad1, hits give low values 0.926 | locus YGR229C, strain SMI1, hits give low values 0.8 | locus YJR043C, strain POL32, hits give low values 0.85
